Reference: PubChem BioAssay (EPA / NIEHS)
Active and inactive are the calls of the source. The calls were made as follows: active = hit-call score of the fitted dose curve at least 0.9, where 1 is the maximum; inactive = score below 0.9.

What follows are compounds tested against Hypoxia-inducible factor 1-alpha (Homo sapiens) (UniProt Q16665) (assay: ATG_HIF1a_CIS: Attagene CIS-FACTORIAL HepG2 Assay for human Hypoxia Inducible Factor 1 (HIF1A) (AID 2282951)). Details: HepG2 Attagene cis-factorial HIF1a reporter transcription; actives raise or lower the signal.
Description: ATG_CIS is a cell-based, multiplexed-readout assay that uses HepG2, a human liver cell line, with measurements taken at 24 hours after chemical dosing in a 24-well plate.ATG_HIF1a_CIS is one of 52 assay component(s) measured or calculated from the ATG_CIS assay. It is designed to make measurements of mRNA induction, a form of inducible reporter, as detected with fluorescence intensity signals by Reverse transcription polymerase chain reaction (RT-PCR) and Capillary electrophoresis technology.Data from the assay component ATG_HIF1a_CIS was analyzed into 1 assay endpoint. This assay endpoint, ATG_HIF1a_CIS, was analyzed with bidirectional fitting relative to DMSO as the negative control and baseline of activity. Using a type of inducible reporter, measures of mRNA for gain or loss-of-signal activity can be used to understand the reporter gene at the transcription factor-level as they relate to the gene HIF1A. Furthermore, this assay endpoint can be referred to as a primary readout, because this assay has produced multiple assay endpoints where this one serves a reporter gene function. To generalize the intended target to other relatable targets, this assay endpoint is annotated to the dna binding intended target family, where the subfamily is basic helix-loop-helix protein.
Human liver HepG2 cells are transiently transfected with multiple reporter transcription units (MRTUs) in 6-well plates using FuGene 6 reagent (Roche; 3 ml FuGene/1 mg DNA). The MRTU constructs are regulated by a cis-regulating element (promoter). […] A major difference between the CIS and TRANS system is that in CIS activities of endogenous TFs are measured, whereas the TRANS assay evaluates changes in activities of exogenous, chimeric NR-Gal4 proteins. […] At the end of 24 hour incubation, total RNA was isolated using TriZol reagent (Invitrogen). The isolated RNA is then reverse-transcribed using oligo(dT) primer and Mo-MLV reverse transcriptase (Invitrogen) with DNAse I (Ambion) treatment for 30 min. The one-tenth of the produced cDNA was amplified by PCR using Taq DNA polymerase (Invitrogen) and two reporter sequence-specific primers. The PCR products were fluorescently labeled by primer extension with 6-arboxyfluorescein (6-FAM) 5'-labeled reporter sequence-specific primer (2 min at 95 C, 20 s at 68 C and 10 min at 72 C) and these products were digested with 5U of HpaI (New England Biolabs) for 2h at 37 C. The fragments were purified using Qiaquick PCR columns (Qiagen), analyzed on an ABI 3130xL genetic analyzer (Applied Biosystems) with peak positions identified by using a set of X-rhodamine (ROX)-labeled MapMarker1000 molecular weight standards (BioVentures). The raw capillary electrophoresis data was processed using Attagraph software (Attagene).

Hypoxia-inducible factor 1-alpha (Homo sapiens), sequence (Q16665 whole entry, looked up): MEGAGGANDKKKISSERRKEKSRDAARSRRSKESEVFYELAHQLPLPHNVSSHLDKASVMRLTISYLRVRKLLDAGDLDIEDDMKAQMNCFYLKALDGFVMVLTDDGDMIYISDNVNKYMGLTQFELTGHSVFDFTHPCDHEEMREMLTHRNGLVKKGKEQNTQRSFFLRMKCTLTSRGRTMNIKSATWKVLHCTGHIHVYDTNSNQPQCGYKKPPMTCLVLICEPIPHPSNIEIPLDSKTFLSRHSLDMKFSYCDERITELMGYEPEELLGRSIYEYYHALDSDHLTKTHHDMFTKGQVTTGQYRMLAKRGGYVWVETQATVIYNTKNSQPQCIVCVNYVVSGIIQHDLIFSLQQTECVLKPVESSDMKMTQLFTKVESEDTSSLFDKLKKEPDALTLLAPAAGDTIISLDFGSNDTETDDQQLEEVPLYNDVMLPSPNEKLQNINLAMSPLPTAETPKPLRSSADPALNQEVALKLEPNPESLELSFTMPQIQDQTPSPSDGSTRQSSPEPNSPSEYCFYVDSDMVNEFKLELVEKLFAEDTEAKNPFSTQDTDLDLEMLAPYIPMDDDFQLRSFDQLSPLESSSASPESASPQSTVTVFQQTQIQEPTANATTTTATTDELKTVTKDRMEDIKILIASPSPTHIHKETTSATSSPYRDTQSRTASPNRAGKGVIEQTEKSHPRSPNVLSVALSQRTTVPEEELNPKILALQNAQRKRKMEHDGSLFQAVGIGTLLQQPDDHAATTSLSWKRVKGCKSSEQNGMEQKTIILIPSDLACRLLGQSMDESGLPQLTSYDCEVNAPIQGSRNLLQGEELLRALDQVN

| Compound | outcome | AC50 |
| --- | --- | --- |
| O=C(O)CCCc1ccc(N(CCCl)CCCl)cc1 | inactive |  |
| CCOP(O)OCC | inactive |  |
| C=CC(=O)OC | inactive |  |
| N#Cc1cc(I)c(O)c(I)c1 | inactive |  |
| Oc1cc(Cl)ccc1Cl | inactive |  |
| S=c1[nH]c2ccccc2[nH]1 | inactive |  |
| COc1cc(OC)c(OC)cc1C=O | inactive |  |
| Cc1ccc(C)c2ccccc12 | inactive |  |
| CCCCCCCCCCCCCCCC[N+](C)(C)C | inactive |  |
| CC(C)[C@@H](C(=O)O[C@@H](C#N)c1cccc(Oc2ccccc2)c1)c1ccc(Cl)cc1 | inactive |  |
| Nc1ccccc1C(=O)Oc1ccc2ccccc2c1 | inactive |  |
| c1ccc(Nc2ccc3ccccc3c2)cc1 | inactive |  |
| CN1C[C@H](C(=O)N[C@]2(C)O[C@@]3(O)[C@@H]4CCCN4C(=O)[C@H](Cc4ccccc4)N3C2=O)C=C2c3cccc4[nH]cc(c34)C[C@H]21 | inactive |  |
| O=S(=O)(c1ccccc1)c1ccccc1 | inactive |  |
| [CH3][Sn]([Cl])([Cl])[Cl] | inactive |  |
| C=COCCCl |  | 48.5 µM (active) |
| ClCC(Cl)Cl | inactive |  |
| CCCCCc1cc(O)cc(O)c1 |  | 100 µM (active) |
| CCC(C)c1cc(C(C)(C)C)cc(-n2nc3ccccc3n2)c1O (stereo not given) | inactive |  |
| CC(C)CCCCCCCOC(=O)c1ccccc1C(=O)OCCCCCCCC(C)C | inactive |  |

| Compound | outcome | AC50 |
| --- | --- | --- |
| Cl/C=C\CCl | inactive |  |
| CC(C)COP(=O)(OCC(C)C)OCC(C)C | inactive |  |
| O=C(O)CCl | inactive |  |
| CCc1cc(C)cc(CC)c1-c1c(OC(=O)C(C)(C)C)n2n(c1=O)CCOCC2 | inactive |  |
| CCC(C)(C)O | inactive |  |
| CCOP(=O)(OCC)Oc1ccc([N+](=O)[O-])cc1 | inactive |  |
| CC=Cc1ccc2c(c1)OCO2 | inactive |  |
| CCC(C)c1cc([N+](=O)[O-])cc([N+](=O)[O-])c1OC(=O)C=C(C)C (stereo not given) | inactive |  |
| CC(C)C#N | inactive |  |
| C=CCc1ccc(OC(=O)Cc2ccccc2)c(OC)c1 | inactive |  |
| CCOC(=O)N(C)N=O | inactive |  |
| SCc1ccco1 | inactive |  |
| Cc1ccc(N(SC(F)(Cl)Cl)S(=O)(=O)N(C)C)cc1 |  | 11.1 µM (active) |
| CCCCOP(=O)(O)OCCCC | inactive |  |
| O=[N+]([O-])O.O=[N+]([O-])O.[Cd] | inactive |  |
| C[N+](=O)[O-] | inactive |  |
| C=CC(=O)OCCCCOC(=O)C=C |  | 63.6 µM (active) |
| CC1CCC(=O)O1 (stereo not given) | inactive |  |
| COc1ncc(F)c2nc(S(=O)(=O)Nc3c(F)cccc3F)nn12 | inactive |  |
| CNC(=O)Oc1cc(C)c(SC)c(C)c1 | inactive |  |
